# Experimental data published in PubChem BioAssay (NCATS).
# Results filed as inconclusive are left out. Values without a mark were called inactive. Calls of active or inactive are those of the source. The call rests on the fitted dose curve; in most records, active means well fitted inhibition curve with a large enough effect; inconclusive means small, poorly fitted or top-dose-only effect; inactive means no such curve, though single readings can be large or run the other way.
# Molecular target: Rap guanine nucleotide exchange factor 3 (Homo sapiens) (UniProt O95398)
# Assay: Counterscreen qHTS for antagonist of cAMP-regulated guanine nucleotide exchange factor 3 (EPAC1) (AID 1645888); further: % of control where 0% means no effect
# Conditions: Rap1B-BODIPY-GDP nucleotide exchange, fluorescence; series mostly up to 154 µM
# Description: Assay Provider (PI): Xiaodong Cheng Ph.D. The University of Texas Medical Branch, […], TX MLPCN Grant: NS066510 In multi-cellular eukaryotic organisms, the effects of cAMP are transduced by two ubiquitously-expressed intracellular cAMP receptors, the classic protein kinase A/cAMP-dependent protein kinase (PKA/cAPK) and the more recently discovered exchange protein directly activated by cAMP/cAMP-regulated guanine nucleotide exchange factor (EPAC/cAMP-GEF). Both PKA and EPAC are ubiquitously expressed in all tissues, and an increase in intracellular cAMP levels will lead to the activation of both PKA and EPAC. Therefore, careful dissections of the individual role and relative contribution of EPAC and PKA within the overall cAMP signaling in various model systems are critical for further elucidating the mechanism of cAMP signaling. To date no EPAC-specific antagonists and agonist, as well as isoform-specific agonists have been reported, and developing EPAC-specific pharmacological probes to determine the physiological functions that EPAC play in the overall cAMP-mediated signaling remains a major challenge within the research field. Furthermore, identified regulators of EPAC may lead to new mechanism-based therapeutic strategies specifically targeting the EPAC / cAMP-signaling components as EPAC has been implicated to play important roles in major human pathological conditions such as diabetes, heart disease, and cancer. This qHTS will be used to screen the Molecular Libraries Small Molecule Repository (MLSMR) as a concentration-titration series using the NCGC unique quantitative screening (qHTS) platform to find activators for EPAC1. In addition, this assay will also be used as a counterscreen for the EPAC2 qHTS. This fluorescent based assay is developed and validated for EPAC1 that measures exchange using EPAC effector Rap1 complex with BODIPY-GDP, a GDP analog with a tethered fluorophores. Activators are identified by monitoring the change in fluorescence signal as the exchanged free BODIPY-GDP has a reduced fluorescence compared to Rap1-bound BODIPY-GDP. Increase in signal (activation) is the desired outcome for the EPAC1 agonist while no activity in this assay is desired for the EPAC2 agonist counterscreen. Reference: [1] de Rooij, J., Zwartkruis, F. J., Verheijen, M. H., Cool, R. H., Nijman, S. M., Wittinghofer, A., and Bos, J.L. (1998) Nature 396, 474-477. Kawasaki, H., Springett, G. M., Mochizuki, N., Toki, S., Nakaya, M., Matsuda, M., Housman, D. E., and Graybiel, A. M. (1998) Science 282, 2275-2279.
# EPAC1 Counterscreen PROTOCOL TABLE SEQUENCE No. (e.g., 1, 2, 3, etc.); […] (e.g., Cells, Incubation, Reagent, etc.); VALUE and DESCRIPTION. 1. Reagent. 3 uL. [1x] 250 nM Rap1B-BODIPY-GDP, and 50 uM GDP. 2a. Compound. 23 nL. Control 6,572 uM cAMP (working concentration). 2b, 2c. Compound. 23 nL. Control activator and inhibitor; 234 - 30,000 uM cAMP and 16.4 - 10,000 uM. 2d. Compound. 46 nL. MLSMR follow-up library; 0.64 - 10,000 uM. 3. Time. 15 sec, 1000rpm. Centrifuge. 4. Time. 5 min. Incubation at room temperature. 5. Detector. Fluorescence. (Read 1), Ex/Em = 480 nm / 540 nm. 6. Time. 30 min. Incubation at room temperature. 7. Detector. Fluorescence. (Read 2), Ex/Em = 480 nm/ 540 nm. 8. Reagent. 1uL. Dispense either [4x] 10 uM cAMP or buffer. 9. Time. 15 sec, 1000 rpm. Centrifuge. 10. Time. 5 min. Incubation at room temperature. 11. Detector. Fluorescence. (Read 3), Ex/Em = 480 nm / 540 nm. 12. Time. 30 min. Incubation at room temperature. 13. Detector. Fluorescence. (Read 4), Ex/Em = 480 nm / 540 nm. NOTES (numbers refer to Sequence numbers above; values are from representative experiments) 1. Medium-binding black solid-bottom Greiner plates (789176-F). Dispense 3 uL of [1x] 250 nM Rap1B-BODIPY-GDP, and 50 uM GDP into columns 1 to 48. 2a. Control compound cAMP (6,572 uM, column 3, rows 1 to 32) single pin-transferred for a [final] of 50 uM. 2b. […]
# Chain of Rap guanine nucleotide exchange factor 3 (Homo sapiens) (O95398 whole entry, looked up): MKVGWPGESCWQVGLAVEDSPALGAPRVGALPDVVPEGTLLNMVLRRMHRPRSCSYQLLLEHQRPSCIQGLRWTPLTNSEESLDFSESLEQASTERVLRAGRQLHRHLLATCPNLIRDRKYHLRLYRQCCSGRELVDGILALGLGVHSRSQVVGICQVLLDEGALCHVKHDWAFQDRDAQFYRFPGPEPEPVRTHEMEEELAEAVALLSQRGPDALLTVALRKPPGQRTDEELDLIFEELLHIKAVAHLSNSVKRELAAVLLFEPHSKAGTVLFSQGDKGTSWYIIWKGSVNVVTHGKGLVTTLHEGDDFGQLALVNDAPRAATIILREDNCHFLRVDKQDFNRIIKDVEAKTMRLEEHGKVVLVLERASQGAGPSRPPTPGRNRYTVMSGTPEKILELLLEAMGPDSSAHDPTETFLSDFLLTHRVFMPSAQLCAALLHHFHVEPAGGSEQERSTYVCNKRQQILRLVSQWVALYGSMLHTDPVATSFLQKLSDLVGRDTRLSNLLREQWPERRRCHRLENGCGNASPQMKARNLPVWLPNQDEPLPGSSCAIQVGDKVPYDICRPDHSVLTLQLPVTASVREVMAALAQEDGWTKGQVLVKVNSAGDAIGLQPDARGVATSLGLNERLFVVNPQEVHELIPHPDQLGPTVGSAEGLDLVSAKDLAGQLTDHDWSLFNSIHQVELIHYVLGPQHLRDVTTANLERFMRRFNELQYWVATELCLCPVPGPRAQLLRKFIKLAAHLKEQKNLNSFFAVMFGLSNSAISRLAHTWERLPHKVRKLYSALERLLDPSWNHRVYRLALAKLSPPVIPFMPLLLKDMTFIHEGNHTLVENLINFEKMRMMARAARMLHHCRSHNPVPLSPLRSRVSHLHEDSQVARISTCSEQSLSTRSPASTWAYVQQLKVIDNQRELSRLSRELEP
SMILES,"activity change, negative = inhibition",outcome
CC(c1ccccc1)(c1ccccc1)c1ccncc1,-6.49% [at 30.8 µM],–
COc1cccc(C(c2nnnn2C2CCCCC2)N2CCC3(CC2)C(=O)NCN3c2ccccc2)c1OC (stereo not given),–,inactive
CCOC(=O)c1c(-c2ccccc2)oc2ccc(OC(=O)N(C)C)cc12,–,inactive
Cc1ccc(N2C(=O)NC(=O)/C(=C\c3cc(C)n(-c4sc5c(c4C#N)CCCC5)c3C)C2=O)cc1,–,inactive
CCOC(=O)[C@]12Cc3cc(OC)ccc3[C@H]1N(C1CCCCC1)C(=O)c1ccccc12,–,inactive
CC(=O)C1C2c3ccccc3O[C@@]1(C)N=c1s/c(=C/c3ccoc3)c(=O)n12 (stereo not given in full),–,inactive
Cc1ccccc1OCC(=O)N1CCN(CCc2ccccn2)CC1,–,inactive
COC(=O)c1cn(Cc2ccc(F)cc2)c2ccccc12,–,inactive
CCCCNC(=O)c1c(N)n(CCCOC)c2nc3ccccc3nc12,–,inactive
CCOC(=O)[C@]12Cc3cc(C)ccc3[C@H]1N(Cc1ccccc1)C(=O)c1ccccc12,–,inactive
COc1ccc(N2C(=O)/C(=C/c3ccco3)C(=O)NC2=S)cc1,-2.79% [at 30.8 µM],–
CCOC(=O)[C@]12Cc3cc(Cl)ccc3[C@H]1N(CC(=O)OC)C(=O)c1ccccc12,–,inactive
CCc1nc2ccccc2c(=O)n1-c1ccccc1OC,–,inactive
O=C1NC(=O)N(CCc2ccc(F)cc2)C(=O)/C1=C/c1ccco1,-2.28% [at 30.8 µM],–
Cn1cccc1/C=C1/C(=O)NC(=S)N(Cc2ccc(F)cc2)C1=O,-2.5% [at 30.8 µM],–
COc1ccc(OC)c(N2C(=O)NC(=O)/C(=C/c3ccc([N+](=O)[O-])s3)C2=O)c1,10.9% [at 30.8 µM],–
O=C(c1ccco1)c1cn(Cc2ccccc2)c2ccccc12,–,inactive
COc1ccc(CN2C(=O)NC(=O)/C(=C\c3ccco3)C2=O)cc1,–,inactive
COc1ccc(C2C=C(C)Oc3c2c(=O)oc2ccccc32)cc1OC (stereo not given),–,inactive
CCOC(=O)[C@]12Cc3ccccc3[C@H]1N(C1CCCCC1)C(=O)c1cc(OC)ccc12,–,inactive

SMILES,"activity change, negative = inhibition",outcome
CCCCC/C(=N/O)c1c(C)[nH]c2ccccc12,–,inactive
COc1ccc(CN2C(=O)NC(=O)/C(=C/c3ccc([N+](=O)[O-])s3)C2=O)cc1,–,inactive
COC(=O)N1C(c2ccccc2)C1c1ccccc1 (stereo not given),4.2% [at 30.8 µM],–
O=C1NC(=O)N(Cc2ccco2)C(=O)/C1=C/c1cccn1CCOc1ccccc1Cl,–,inactive
COc1ccc(C(SCC(NC(=O)OCc2ccccc2)C(=O)O)c2ccc(OC)cc2)cc1 (stereo not given),–,inactive
CCOC(=O)c1cc(CC)sc1/N=C/c1c(O)[nH]c(=S)[nH]c1=O,–,inactive
Cc1cccc(N2C(=O)NC(=O)/C(=C\c3cccn3-c3ccc(Cl)cc3)C2=O)c1,–,inactive
Nc1c(C(=O)NCc2ccco2)c2nc3ccccc3nc2n1Cc1ccc(F)cc1,–,inactive
CC(C)c1ccc(C(c2c(O)c3ccccc3oc2=O)c2c(O)c3ccccc3oc2=O)cc1,–,inactive
O=c1[nH]c(=S)n(-c2ccc(Cl)cc2)c(O)c1C=Nc1ccc(N2CCOCC2)cc1,–,inactive
O=C1NC(=S)N(c2ccccc2)C(=O)/C1=C/c1ccco1,–,inactive
O=C1NC(=S)NC(=O)C1=Cc1cccc2cc3ccccc3cc12,–,inactive
CC(C)C/C(=N/O)c1cn(C)c2ccccc12,–,inactive
Cc1cc(/C=C2/C(=O)NC(=O)N(Cc3ccco3)C2=O)c(C)n1-c1ccccc1,–,inactive
COC(=O)C1=C(c2cc3ccccc3s2)C[C@@H]2CC[C@H]1N2C(=O)NC1CC1,–,inactive
Cn1cccc1/C=C1\C(=O)NC(=O)N(Cc2ccccc2)C1=O,–,inactive
COc1cc(/C=C/c2nc3ccccc3c(=O)n2-c2cccc(O)c2)ccc1O,–,inactive
Cc1cc(OC(C)C(=O)N[C@H](C(=O)O)c2ccccc2)c2c3c(c(=O)oc2c1)CCC3 (stereo not given in full),–,inactive
O=C1NC(=O)N(Cc2ccc(F)cc2)C(=O)/C1=C\c1ccoc1,–,inactive
O=C1NC(=O)N(Cc2ccccc2)C(=O)/C1=C\c1ccco1,0.623% [at 30.8 µM],–
